The list is not random: actives were taken first. Their share in the collection is about 2.4%.
D2 ag-1: activates the human D2 dopamine receptor. HEK293 T-REx D2 cells, calcium flux agonist mode. hit rate 0.53% among 340,000. activation, % at 2 µM;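 active means activation over 3 SD above normal in the single-dose calcium agonist read, cut at about 30% in these data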; further: 0% is about no effect
Target sequence (P14416 whole entry, looked up): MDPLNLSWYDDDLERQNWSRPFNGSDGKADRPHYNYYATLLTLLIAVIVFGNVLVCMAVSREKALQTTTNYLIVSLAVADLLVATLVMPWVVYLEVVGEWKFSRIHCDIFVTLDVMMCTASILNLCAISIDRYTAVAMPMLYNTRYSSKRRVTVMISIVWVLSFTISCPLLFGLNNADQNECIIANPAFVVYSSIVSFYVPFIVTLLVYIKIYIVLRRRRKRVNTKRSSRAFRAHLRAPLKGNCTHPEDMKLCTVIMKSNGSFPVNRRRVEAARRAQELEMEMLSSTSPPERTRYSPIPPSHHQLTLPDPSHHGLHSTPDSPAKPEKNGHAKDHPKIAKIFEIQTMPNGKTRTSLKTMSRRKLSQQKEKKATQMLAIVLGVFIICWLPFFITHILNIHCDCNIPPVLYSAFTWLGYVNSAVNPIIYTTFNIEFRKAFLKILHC
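Agonism scored from kinetic calcium signal (1 read/sec, 180 s) following compound pin transfer, after a 10 s baseline. Cells: HEK293 Trex line expressing inducible D2 receptor coupled to calcium, dye-loaded after overnight culture at 30 C.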
D2 antagonist: D2 dopamine receptor (human) antagonism. P14416. hit rate 2% among 340,000. inhibition, % at 10 µM. HEK293 TREx D2 cells, calcium flux, dopamine EC80; in the data active means inhibition above about 30%; inactive means below that, where a call was filed; further: 0% is about no effect
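Inhibition of EC80 dopamine-driven calcium flux, recorded kinetically, defines activity here; cells are a tetracycline-induced HEK293 T-REx line expressing force-coupled D2.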
D2 PAM-1: human D2 receptor positive allosteric modulation. DiscoveRx D2 beta-arrestin cells, luminescence, 90 min; 100% = 57 uM dopamine signal. potentiation, % (no concentration beside the values). hit rate 0.23% among 360,000. AID 624464; in the data active means potentiation above about 50%; inconclusive means mostly about 30% to 49%
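PathHunter beta-arrestin assay in DiscoveRx D2 cells. Compounds were added with an EC20 of dopamine (50 nM final) for 90 min at 37 deg C. Luminescence was read 1 h after detection reagent, with 57 uM dopamine as the EC100 control.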
D2 ag-2: human D2 receptor agonism in beta-arrestin assay. P14416. DiscoveRx PathHunter D2 beta-arrestin, luminescence, 90 min; 100% = 57 uM dopamine signal. activation, % (no concentration beside the values). hit rate 0.084% among 360,000. AID 624465; in the data active means activation above about 40%; inconclusive means between about 15% and that limit
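Agonist mode: compounds alone added to overnight-plated D2 PathHunter cells for 90 min at 37 C, with 57 uM final dopamine (EC100) defining full response. Beta-arrestin recruitment detected by chemiluminescent reagent, read after 1 h at ambient temperature.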
D2 PAM-2: positively modulates the human D2 dopamine receptor allosterically | potentiation, % at 10 µM | P14416 | HEK293 T-REx D2, calcium flux, EC20 dopamine potentiation | hit rate 0.34% among 340,000;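 active means potentiation over 3 SD above the plate norm, cut at about 30% in these data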; further: 0% is about no effect
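Tetracycline-induced HEK293 T-REx cells force-coupled to calcium signalling expressed D2; compounds were pin-added after a 10 s baseline, read kinetically 180 s, then an EC20 dopamine challenge followed with a further 180 s calcium read.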
D3 arrestin ag: confirmation of human D3 dopamine receptor agonists, beta-arrestin. shares compounds with D2 ag-1. DiscoveRx D3 beta-arrestin cells, luminescence, 90 min. Potency, µM (series often up to 76.9 µM), for the others: top-dose activation, usual class: activators. hit rate 4% among 2,300;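 further: potency means the concentration at half of the fitted maximal effect; 100% = dopamine control response; nearly all actives have a fitted effect of over 70% in size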
D2 ag-3: activates human D2 dopamine receptor in D3 counterscreen; hit rate 5.9% among 2,300; shares compounds with D2 ag-1; AID 720507; DiscoveRx PathHunter D2 beta-arrestin, luminescence, 90 min; response scale: percent relative to full dopamine signal; Potency, µM (titrated, usually from 76.9 µM), for inactives: at the top dose activation, most hits filed as activators; further: potency means the concentration at half of the fitted maximal effect; % of control where 0% means no effect; nearly all actives have a fitted effect of over 70% in size
Numbers without * were called inactive; ? = inconclusive; nt = not tested or not shown. Unless noted, the call rests on the fitted dose curve; in most records, active means well fitted activation curve with a large enough effect; inconclusive means small, poorly fitted or top-dose-only effect; inactive means flat fitted curve, though single readings scatter.

SMILES | D2 ag-1 | D2 antagonist | D2 PAM-1 | D2 ag-2 | D2 PAM-2 | D3 arrestin ag | D2 ag-3
CCCCn1c(N)c(N(CCOC)C(=O)Cn2c(=O)cnc3ccccc32)c(=O)[nH]c1=O | 1 | -7 | -6 | 8 | 0 | -4% | -3%
COc1ccc([C@H]2CC(=O)C=C(c3ccc4c5c(cccc35)CC4)C2)cc1 | 0 | -8 | -5 | -2 | 0 | -9% | -6%
COc1cccc(C(=O)N2CCN(c3ccccn3)CC2)c1 | nt | nt | -4 | ? | -18 | ? | 26%
CN(CCOc1cccc2ccccc12)Cc1ccccc1 | nt | nt | 0 | ? | -29 | 8% | 16%
CC(=O)Nc1ccc(SCCN2CC[C@@H](C)CCC2=O)cc1 | 0 | -2 | -4 | -4 | -5 | 0% | -4%
CCCn1c(N)c(C(c2ccc(OC)cc2)N2CCN(c3ccccc3)CC2)c(=O)[nH]c1=O (stereo not given) | 43* | 3 | -9 | 7 | -10 | -8% | 7%
CCN1CCCC1CNC(=O)c1cc(NC(C)=O)c(N(C)C)cc1OC (stereo not given) | 0 | 69* | -18 | -1 | -19 | nt | nt
CC(=O)c1ccc(NC(=O)CN2CCN(c3ncccn3)CC2)cc1 | 74* | 77* | 21 | 47* | -23 | ? | ?
Cc1ccc(NC(=O)C2CCN(S(=O)(=O)c3c(C)noc3/C=C/N(C)C)CC2)cc1 | 1 | -29 | -12 | -1 | 4 | nt | nt
Cc1cc(C)nc(-n2ncc3c2CC(c2ccccc2)CC3=O)n1 (stereo not given) | 48* | -9 | -3 | 2 | -21 | -2% | -2%
c1ccc(N2CCN(Cc3nc4ccccc4[nH]3)CC2)nc1 | 15 | -10 | -3 | 5 | -21 | nt | nt
Cc1cc(C)c(NC(=O)Cn2cnc3c(oc4ccccc43)c2=O)c(C)c1 | 0 | 16 | -6 | 5 | -8 | -1% | -1%
O=C(CN1CCN(c2ccccn2)CC1)Nc1cccc(S(=O)(=O)N2CCOCC2)c1 | 42* | 7 | 14 | 4 | -15 | 23% | ?
O=C(Nc1ccccc1)c1nc[nH]c1C(=O)NCc1ccccc1 | 0 | 12 | -9 | -7 | -15 | -11% | 4%
COc1ccc(N2CCN(CC(=O)N3N=CCC3c3ccccc3)CC2)cc1 (stereo not given) | 0 | 13 | -3 | 0 | -3 | nt | nt
COc1ccc(CN2CCN(C(=O)c3ccco3)CC2)cc1 | 87* | 87* | 65* | 77* | -20 | ? | 10µM*
Cc1nc(C)c(C(=O)O)c(-c2cccs2)c1C(=O)O | 0 | 0 | -1 | 2 | 1 | nt | nt
Cc1cc(C)n(CC(=O)O)n1 | 0 | -21 | 5 | -4 | 12 | nt | nt
O=C(O)C1CC(=O)n2c(nc3ccccc32)S1 (stereo not given) | 0 | 5 | 8 | -4 | 21 | nt | nt
O=C(NC(=S)N1CCN(Cc2ccccc2)CC1)c1ccco1 | 70* | 20 | -3 | 5 | -4 | -1% | 0%
N#CC[C@H](Cc1ccccc1)N1CCN(CCc2ccccc2)CCC1=O | 50* | 34* | -20 | -2 | -17 | 15% | 1%
COc1ccc(NC(=O)CSCC(=O)Nc2ccc(S(=O)(=O)N3CCOCC3)cc2)cc1 | 0 | 4 | 0 | 2 | -4 | 1% | 4%
Cc1cccc(NC(=O)Cn2nc3c4ccccc4n(Cc4ccccc4)cc-3c2=O)c1 | 0 | nt | nt | nt | 1 | nt | nt
O=C1SCCC1NS(=O)(=O)c1ccc([N+](=O)[O-])cc1 (stereo not given) | -1 | -5 | 4 | 1 | -3 | nt | nt
O=C(CNC(=O)c1ccc(Br)o1)NCC1CCCCC1 | 0 | -11 | -21 | -3 | -5 | -5% | -6%
SMILES | D2 ag-1 | D2 antagonist | D2 PAM-1 | D2 ag-2 | D2 PAM-2 | D3 arrestin ag | D2 ag-3
O=C(N1CCN(c2ccccc2)CC1)C12CC3CC(CC(C3)C1)C2 | 80* | 72* | -2 | 7 | -30 | 22% | 21%
CCc1noc(C)c1C(=O)N1CCN(S(=O)(=O)c2ccc(Cl)cc2)CC1 | 0 | -39 | -2 | -6 | 2 | nt | nt
COc1cccc2c(C)cc3nnc(SCC(=O)Nc4ccc(C)cc4)n3c12 | -2 | nt | nt | nt | -16 | nt | nt
CC(=O)N1CCN(C(=O)COC(=O)COc2c(C)cc(C)cc2C)CC1 | -1 | 21 | -10 | 0 | 2 | -5% | -1%
CCOC(=O)CCc1c(C(=O)OCC)[nH]c(CC)c1C(=O)OCc1ccccc1 | 0 | 7 | 1 | -7 | -2 | -3% | -3%
COc1ccc(-n2c(N)cc(=O)nc2SCC(=O)N2CCN(c3ccccc3)CC2)cc1 | 21 | 1 | -3 | -1 | -8 | -12% | -4%
Cc1cc(=O)oc2cc(NC(=O)c3ccc(OC(F)F)cc3)ccc12 | 0 | 2 | -6 | -1 | 3 | nt | nt
Cc1ccccc1-n1cc(CNCc2c(C(=O)N(C)C)nc3ccc(Cl)cn23)cn1 | 0 | 1 | -25 | -5 | -1 | nt | nt
COc1ccccc1N1CCN(C(=O)c2cn(C)c3ccc(S(=O)(=O)N(C)C4CCCCC4)cc3c2=O)CC1 | 1 | nt | nt | nt | -5 | nt | nt
CCC(C)C(=O)N1CCc2cc(-c3csc(N)n3)ccc21 (stereo not given) | 15 | -1 | -1 | 11 | -2 | 4% | 6%
Cc1cc(C)c(S(=O)(=O)N2CCN(C(=O)C(C)Cn3nc(C)nc3C)CC2)c(C)c1 (stereo not given) | 1 | 35* | -9 | 3 | 12 | nt | nt
O=S(=O)(c1ccc(-c2cc(C(F)(F)F)on2)s1)N1CCN(c2ccccc2F)CC1 | 1 | nt | nt | nt | -2 | nt | nt
COc1ccccc1CNC(=O)C(NS(=O)(=O)c1cccs1)C(C)C (stereo not given) | 0 | nt | nt | nt | 11 | nt | nt
CC1CN(CCOc2ccc(F)cc2)CC(C)O1 (stereo not given) | -1 | -6 | -4 | -2 | 5 | nt | nt
CS(=O)(=O)c1ccc(-c2csc(-c3cccnc3)n2)cc1 | 0 | 13 | -10 | -5 | 4 | nt | nt
O=C(NC1CCCCC1)c1ccc(CSc2nc3ccncc3n2Cc2cccc(F)c2)cc1 | -1 | nt | nt | nt | 2 | nt | nt
Cc1ccccc1NC(=O)C[n+]1cc(-c2ccccc2)n2c1CCC2 | nt | nt | -5 | 1 | nt | -10% | 8%
O=C1C=C(/C=C/c2ccccc2)C[C@@H](c2ccc(F)cc2)C1 | 1 | -24 | -4 | -5 | -7 | -9% | 7%
COc1ccc(-c2noc(CCC(=O)Nc3cccnc3)n2)cc1 | -1 | 0 | -3 | 0 | 6 | nt | nt
CC(OC(=O)c1ccc(-n2cnnn2)cc1)C(=O)Nc1ccc(F)c(F)c1F (stereo not given) | 0 | 18 | 5 | -2 | 6 | -5% | -3%
COc1ccc(CC2(CO)CCN(Cc3cc4ccccc4o3)CC2)cc1 | nt | nt | 18 | 62* | nt | ? | 11µM*

Assay outcomes deposited in PubChem BioAssay by National Center for Advancing Translational Sciences (NCATS).
